KLK7 zymogen act: activates the human kallikrein-7 zymogen. P49862. purified proKLK7, EDANS-DABCYL substrate fluorescence; 100% is mature enzyme control, 0% vehicle. activation, % at 7 µM. actives 0.9% (n = 370,000). AID 652039;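 active = activation above the mean of all tested compounds plus 3 SD, computed per campaign excluding outliers beyond control limits, cut at about 13% in these data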
ADAM10 inh: inhibitors of human ADAM10 | O14672 | recombinant ADAM10, EDANS/DABCYL FRET peptide cleavage, 3 h | inhibition, % at 7 µM | actives 0.62% (n = 370,000);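 active = inhibition above a per-campaign cutoff equal to the mean of compounds falling between control-based bounds plus 3 SD, cut at about 20% in these data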;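 also: 0% = DMSO wells while the 100% control is not disclosed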
V-ATPase pHluor: yeast V-ATPase proton transport regulation by pHLuorin; S. cerevisiae, pHLuorin cytosolic pH fluorescence; response, % at 10 µM; actives 0.37% (n = 350,000); AID 504577; in the data active = response mostly above about 7.3%, no sharp cut-off; inactive = mostly below about 5.4%; also: actives read high
ADAM17 inh: inhibits human ADAM17. P78536. recombinant ADAM17, EDANS/DABCYL FRET peptide cleavage. inhibition, % at 6.95 µM. actives 0.83% (n = 370,000);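 active = inhibition above the mean of compounds lying between control limits plus 3 SD, set per campaign, cut at about 8.5% in these data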;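 also: 0% = DMSO-only wells as the low control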
Target sequence (P78536 215-824 limits assumed): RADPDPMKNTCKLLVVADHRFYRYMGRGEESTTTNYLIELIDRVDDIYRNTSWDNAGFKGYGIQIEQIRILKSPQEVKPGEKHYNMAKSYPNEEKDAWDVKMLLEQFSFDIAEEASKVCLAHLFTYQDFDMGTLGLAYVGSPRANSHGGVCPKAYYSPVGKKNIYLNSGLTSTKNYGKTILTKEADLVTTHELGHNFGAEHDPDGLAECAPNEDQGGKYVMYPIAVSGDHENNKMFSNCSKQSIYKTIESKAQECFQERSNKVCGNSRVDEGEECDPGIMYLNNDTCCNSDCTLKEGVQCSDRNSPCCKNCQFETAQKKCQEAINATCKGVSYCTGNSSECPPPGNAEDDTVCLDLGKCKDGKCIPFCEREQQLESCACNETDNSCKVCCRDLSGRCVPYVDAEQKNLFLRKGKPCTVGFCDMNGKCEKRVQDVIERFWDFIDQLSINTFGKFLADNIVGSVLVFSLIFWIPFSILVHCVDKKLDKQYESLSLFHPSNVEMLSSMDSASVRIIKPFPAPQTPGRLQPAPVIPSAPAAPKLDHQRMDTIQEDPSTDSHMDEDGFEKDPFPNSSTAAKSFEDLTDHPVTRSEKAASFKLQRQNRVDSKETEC
KLK7 act conf: proKLK7 activation, confirmation; activation, % at 7 µM; purified proKLK7, EDANS-DABCYL substrate fluorescence; scaled: vehicle 0, mature enzyme 100; actives 68% (n = 3,200); AID 686949; shares compounds with KLK7 zymogen act;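 active = activation, as change over the incubation, above the mean of all tested compounds plus 3 SD, cut at about 13% in these data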
EDANS-DABCYL int: optically interferes with EDANS-DABCYL signal, flagging KLK7 hits; AID 686952; activation, % at 7 µM; actives 80% (n = 3,200); shares compounds with KLK7 zymogen act; EDANS-DABCYL substrate fluorescence interference, no enzyme, 4 h; solvent 0%, active enzyme control 100%;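 active = activation above the all-compound mean plus 3 SD, ignoring values outside control-based bounds, cut at about 4.8% in these data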;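 also: value is the 4 h activation minus the activation read at time zero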
K7 EDANS ctr: EDANS fluorescence interference in dose response, no enzyme; shares compounds with KLK7 zymogen act; AID 720493; EC50, µM; EDANS-DABCYL peptide fluorescence interference; actives 20% (n = 250);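 active = compounds that raise the fluorescence signal in this interference counterscreen, with EC50 at or below 10 µM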;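 also: intact quenched peptide substrate alone read at 355 nm excitation and 520 nm emission; signal is fluorescence gain from T0 to T4 after four hours at room temperature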
* marks the source's active call; other numbers are inactive results. The list is not random: actives were taken first. Their share in the collection is about 2.3%.

`COc1ccc(C2Nc3ccccc3C(=O)N2Cc2ccco2)cc1COc1ccccc1C` (stereo unspecified) gave ADAM10 inh -260.0 and ADAM17 inh -85.7.
`O=C1c2ccccc2NC(c2ccccc2)N1CCCN1CCOCC1` (stereo unspecified) gave KLK7 zymogen act 14.7*, ADAM10 inh -479.0, V-ATPase pHluor 9.3, ADAM17 inh -219.1, KLK7 act conf 12.1 and EDANS-DABCYL int 10.4*.
Screening Cc1ccc(NC(=O)COC(=O)c2ccco2)cc1S(=O)(=O)N1CCOCC1 returned KLK7 zymogen act -0.5, ADAM10 inh -9.8, V-ATPase pHluor -3.8 and ADAM17 inh -2.1.
Screening COC(=O)[C@H]1C[C@@]2(Oc3ccc(Br)cc3)c3ccccc3N(C(=O)OC(C)(C)C)[C@H]2N1C(=O)OC(C)(C)C returned KLK7 zymogen act -0.5, ADAM10 inh 9.1 and ADAM17 inh 2.7.
Screening O=C(Oc1ccc2ccc(=O)oc2c1)C1CCCCC1 returned KLK7 zymogen act 106.5*, ADAM10 inh inactive, V-ATPase pHluor -1.5, ADAM17 inh -470.1, KLK7 act conf 337.4* and EDANS-DABCYL int 300.7*.
COc1cc(/C=C/C(=O)Nc2ccncc2)cc(OC)c1OC was read as KLK7 zymogen act 28.5*, ADAM10 inh -390.1, V-ATPase pHluor 2.4, ADAM17 inh -129.4, KLK7 act conf 8.5 and EDANS-DABCYL int 18.4*.
For COc1ccc2oc3cc(NCCN(C)C)ccc3c(=O)c2c1 the results were KLK7 zymogen act 65.8*, ADAM10 inh inactive, ADAM17 inh inactive, KLK7 act conf 79.7* and EDANS-DABCYL int 78.6*.
CCCn1nc(C(=O)Oc2ccc3c(C)cc(=O)oc3c2)c2ccccc2c1=O was read as KLK7 zymogen act 54.1*, ADAM10 inh inactive, V-ATPase pHluor -1.5, ADAM17 inh inactive, KLK7 act conf 68.2* and EDANS-DABCYL int 72.2*.
COc1cc2sc3cc(NCC[C@@H]4CCCN4C)ccc3c(=O)c2cc1OC was read as KLK7 zymogen act 20.8*, ADAM10 inh inactive, V-ATPase pHluor -3.9, ADAM17 inh -284.1, KLK7 act conf -68.0 and EDANS-DABCYL int -64.6.
Cc1ccccc1C(=O)N[C@H](C(=O)N1CCC[C@H]1C(=O)NCc1ccccc1)c1ccccc1 was read as KLK7 zymogen act -0.1, ADAM10 inh -2.5 and ADAM17 inh -1.5.
Screening Cc1ccc([N+](=O)[O-])cc1N(CC(=O)NC1CCCC1)S(C)(=O)=O returned KLK7 zymogen act 0.3, ADAM10 inh 1.9, V-ATPase pHluor -1.8 and ADAM17 inh -2.5.
Cc1cccn2c(=O)c3cc(C(=O)NCc4cccnc4)c(=N)n(CC4CCCO4)c3nc12 (stereo unspecified) was read as KLK7 zymogen act 111.2*, ADAM10 inh inactive, V-ATPase pHluor 1.4, ADAM17 inh inactive, KLK7 act conf 9.9 and EDANS-DABCYL int 33.5*.
Screening Cc1c(O)cnc2nn(-c3ccccc3)c(=N)n12 returned KLK7 zymogen act 40.4*, ADAM10 inh inactive, ADAM17 inh inactive, KLK7 act conf 16.8* and EDANS-DABCYL int 17.4*.
For COC(=O)C1=C(C)N(Cc2cccc(C(F)(F)F)c2)C(=NCC2CC2)NC1c1ccccc1C(F)(F)F (stereo unspecified) the results were KLK7 zymogen act 0.6, ADAM10 inh -10.9 and ADAM17 inh 2.7.
`CCOC(=O)c1cc2c(=O)n3ccccc3nc2n(CC(C)C)c1=NC(=O)c1ccco1` gave KLK7 zymogen act 29.7*, ADAM10 inh inactive, V-ATPase pHluor -0.5, ADAM17 inh -433.0, KLK7 act conf 24.1* and EDANS-DABCYL int 25.6*.
Screening O=C(NCc1ccccc1)[C@@H]1CCCN1C(=O)[C@H]1CCCN1C(=O)c1ccc(F)c(F)c1 returned KLK7 zymogen act 1.1, ADAM10 inh -7.6 and ADAM17 inh -2.8.
`OCCN1CCN(c2nc3ccccc3nc2-c2ccccc2)CC1` gave KLK7 zymogen act 6.2, ADAM10 inh -79.5, V-ATPase pHluor -2.1 and ADAM17 inh -27.1.
